# Compound activity (PubChem)
# Pf growth 48h: P. falciparum growth inhibition at 48 hours (one generation); AID 504832; Potency, µM (doses to about 28.7 µM), hits mostly inhibitors; 5.9% of 310,000 active; P. falciparum luciferase growth in erythrocytes, 48 h
#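 A one-generation exposure of luciferase-tagged malaria parasites in RPMI 1640/Albumax erythrocyte culture, 37 C and 5% CO2. Inhibition is inferred from decreased luminescence after adding detection reagent.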
# HCMV antiviral: human cytomegalovirus inhibition. HFF cells, HCMV-luciferase reporter, 72 h; stronger effect = lower value. activity change, negative = inhibition, % at 57.5 µM. 4.5% of 410,000 active; in the data active = activity change below about -60%; inconclusive = no clear call, values can overlap the other calls; inactive = above about -39%
#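 After 16 h attachment at 37C, HFF cells received test compound and HCMV-luciferase (1 PFU/cell); reporter luminescence read 72 h later, data normalized against buffer-only and known inhibitor Salinomycin.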
# Sm TGR inh: S. mansoni TGR enzyme inhibition; Q962Y6; purified TGR, DTNB reduction, TNB absorbance 405 nm; Potency, µM (doses to about 114 µM), hits mostly inhibitors; 3% of 360,000 active; note: nearly all actives have a fitted effect of over 60% in size
#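 Kinetic colorimetric format: TGR-catalysed, NADPH-driven DTNB reduction monitored via TNB absorbance. Enzyme dispensed at 20 nM; compound exposure 15 min at room temperature before reaction start.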
# FBPA Giardia inh: blocks Giardia fructose-bisphosphate aldolase activity. A8B2U2. purified Giardia FBPA. Potency, µM (top dose mostly 59.6 µM), most hits filed as inhibitors. 0.71% of 290,000 active; note: nearly all actives have a fitted effect of over 55% in size
# Target sequence (A8B2U2 whole entry, looked up): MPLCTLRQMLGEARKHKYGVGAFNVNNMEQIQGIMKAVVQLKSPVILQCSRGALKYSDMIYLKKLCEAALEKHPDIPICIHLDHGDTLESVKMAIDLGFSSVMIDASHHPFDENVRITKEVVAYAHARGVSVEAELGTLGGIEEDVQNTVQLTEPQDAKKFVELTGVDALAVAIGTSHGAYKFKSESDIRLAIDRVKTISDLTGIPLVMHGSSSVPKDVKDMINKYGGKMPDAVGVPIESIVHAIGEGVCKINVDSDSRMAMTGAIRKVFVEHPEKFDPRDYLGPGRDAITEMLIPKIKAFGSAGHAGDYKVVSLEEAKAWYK
#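 Giardia FBPA (40 nM reagent) was preincubated 10 min at RT with compound (up to 57.5 uM final), then substrate plus GAPDH/TPI/NAD/arsenate coupling system with diaphorase/resazurin was added; resorufin fluorescence (525/598 nm) was read after 20 min.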
# Pf growth 96h: P. falciparum growth inhibition at 96 hour, primary screen for plastid delayed-death inhibitors; P. falciparum luciferase reporter growth, 96 h; Potency, µM (top dose mostly 28.7 µM), hits mostly inhibitors; 6.9% of 320,000 active
#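 P. falciparum expressing integrated firefly luciferase grown in erythrocytes (2% hematocrit, 0.05% parasitemia final) with compounds for 96 hours at 37 C, 5% CO2. Growth inhibition read as loss of luminescence after adding luciferase detection reagent.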
# Hits are given with their value; 0 = inactive; ? = inconclusive; - = no result given. The list is not random: actives were taken first. Their share in the collection is about 14%. Unless noted, calls come from the whole dose curve; as a rule, active = well fitted curve in the direction sought with a large enough effect; inconclusive = small, poorly fitted or top-dose-only effect, or another doubt; inactive = no such curve, though single readings can be large; an effect the other way counts as inactive or inconclusive.
SMILES,Pf growth 48h,HCMV antiviral,Sm TGR inh,FBPA Giardia inh,Pf growth 96h
CCC1(O)CC2CN(CCc3c([nH]c4ccccc34)[C@@](C(=O)OC)(c3cc4c(cc3OC)N(C=O)C3[C@]45CCN4CC=C[C@@](CC)([C@@H](OC(C)=O)[C@]3(O)C(=O)OC)[C@H]45)C2)C1 (stereo partly drawn),-,-,-,0,-
CCOC(=O)C1CCCN(C(=O)c2ccc3c(c2)C(C)(C)CCC3(C)C)CC1 (stereo not drawn),-,0,-,-,-
OCCN1CCN(Cc2cc(Cl)c3cccnc3c2O)CC1,-,0,45µM,?,?
CC(=O)O[C@H]1[C@H]2O[C@]23[C@@H]2CC[C@]4(O)C[C@@H](O)CC[C@]4(C)C2CC[C@]3(C)[C@H]1c1ccc(=O)oc1 (stereo partly drawn),0,-,0,-,0
Cc1cccc(CN2CCCC(C(=O)c3ccc4c5c(cccc35)CC4)C2)n1 (stereo not drawn),?,0,0,0,0
CC(C)C[C@@H](CO)NS(=O)(=O)c1c(F)cccc1F,-,0,-,-,-
CCCn1nc(C(=O)OCC(=O)Nc2cccc(OC)c2)c2ccccc2c1=O,0,0,0,0,0
CC(C)CCC[C@@H](C)[C@@H]1CC[C@H]2C3=CC=C4CC(O)CC[C@]4(C)[C@H]3CC[C@@]21C (stereo partly drawn),-,-,-,0,-
CC(C)(C)c1ccc(C(=O)Nc2ccc(C(=O)NCc3cccnc3)cc2)cc1,6.6µM,0,0,?,0
CCNC(=O)C1(C)CCCN(C(=O)c2ccccc2Br)C1 (stereo not drawn),-,0,-,-,-
N#C/C(=C\c1ccccc1C(=O)O)c1nc2ccccc2[nH]1,?,0,0,0,0
O=C(Nc1ccc(CN2CCOCC2)cc1)c1ccc(Br)o1,0,0,0,0,0
CCCCc1ccc(CC(=O)Nc2cc(S(=O)(=O)N3CCOCC3)ccc2O)cc1,?,0,0,-,0
Oc1ccc(Br)cc1CN1CCCCCCC1,1.7µM,0,0,0,-
O=C1NCCN(Cc2cccc(Oc3ccccc3)c2)C1CC(=O)N1CCCO1 (stereo not drawn),0,0,0,0,5.22µM
CC(C)CN(CC(C)C)c1ccc(C=C2C(=O)NC(=S)NC2=O)cc1[N+](=O)[O-],?,0,1.1µM,?,?
C=CCO[C@@H](Cn1ccnc1)c1ccc(Cl)cc1Cl,-,-,-,0,-
C[C@H](NC(=O)c1nc[nH]c1C(=O)N[C@@H](Cc1ccccc1)C(=O)OC(C)(C)C)C(=O)OC(C)(C)C,7.38µM,0,0,0,?
CCN(CC)CCn1c(=N)n(CC(O)COc2cccc(C)c2)c2ccccc21 (stereo not drawn),?,?,0,?,0
N#Cc1c(C(F)(F)F)cc(-c2ccccc2)nc1SCC(=O)Nc1sc2c(c1C#N)CCC2,?,0,0,0,12µM
Cc1ccc(-n2c(=O)c3cccnc3n2CC(=O)Nc2cc(C)cc(C)c2)cc1,-,0,0,-,-
Cc1cc(Br)ccc1NC(=O)C1CCN(S(=O)(=O)c2ccc(Br)s2)CC1,-,0,0,-,-
Cc1ccc(C(Sc2ccccc2)C(Cn2cncn2)C(=O)c2ccccc2)cc1 (stereo not drawn),-,0,0,0,9.3µM
CS(=O)(=O)c1ccc(CNC(=O)C2(C(F)(F)F)CC(CCCO)CCCO2)cc1 (stereo not drawn),-,-66.6,-,0,-
Cc1ccc2nc(NC(=O)c3ccccn3)sc2c1,0,-98,0,?,?
SMILES,Pf growth 48h,HCMV antiviral,Sm TGR inh,FBPA Giardia inh,Pf growth 96h
CCN1CCN(Cc2c(O)ccc3c(=O)c(-c4ccc(OC)c(OC)c4)c(C)oc23)CC1,?,0,0,0,0
CC(C)Oc1ccc(S(=O)(=O)N2CCCCC2)cc1NC(=O)CN1C(=O)NC2(CCCC2)C1=O,12µM,0,0,-,?
CC1CC(C)(C)NC(=S)N1CCC(=O)Nc1ccc2c(c1)OCCO2 (stereo not drawn),0,0,0,0,1.5µM
O=[N+]([O-])c1cccc(-c2ccc(C(=S)N3CCOCC3)o2)c1,0,0,-,?,?
COc1cc(CNn2nnnc2N)cc(Br)c1OCc1c(Cl)cccc1Cl,-,-69.6,0,0,?
COc1cc(-c2noc(CSc3nc(-c4ccccc4)cc(=O)[nH]3)n2)cc(OC)c1OC,-,0,0,-,-
C#CCOCCOCCOCCNc1nc(N2CCN(C(=O)CCCCCCCCCCNC(=O)[C@H]([C@@H](C)CC)n3cc(CCCCN=C(N)N)nn3)CC2)nc(N2CCN(C(=O)CCCCCCCCCCNC(=O)[C@H](CCCCN)n3cc(C[C@@H](C)CC)nn3)CC2)n1,9.3µM,-,?,-,5.2µM
CCC1(c2ccccc2)NC(=O)N(CC(=O)Nc2cc(S(=O)(=O)N3CCOCC3)ccc2OC(C)C)C1=O (stereo not drawn),12µM,0,0,-,?
NS(=O)(=O)c1ccc(CNC(=O)C2CCCN2C(=O)c2cccs2)cc1 (stereo not drawn),-,0,-,-,-
CCOC(=O)c1c(C)n(C)c2cc(-c3ccc(F)cc3)c(O)cc12,7.4µM,0,0,0,0
c1cc(-c2sc(-c3ccncc3)c(-c3ccncc3)c2-c2ccncc2)ccn1,?,-78.9,0,0,0
COc1cccc(C(=O)N2CCC3(CC2)OCCO3)c1,0,0,0,0,?
COC(=O)[C@]12C[C@H](CC(=O)NCc3cccc4ccccc34)C(=O)N(CCc3ccc(OC)c(OC)c3)C1=C[C@H](C(C)(C)C)O[C@@H]2C,-,0,-,-,-
O=C(Cc1csc(-c2ccccc2)n1)NCc1ccc(F)cc1,0,0,0,0,0
COc1ccccc1NS(=O)(=O)c1ccc(C)c(NC(=O)c2ccc(S(=O)(=O)N3CCCCCC3)cc2)c1,?,-69,0,0,?
CCOc1ccc(S(=O)(=O)N2CCCCC2)cc1NC(=O)CN1C(=O)NC(C)(c2ccc(C)cc2)C1=O (stereo not drawn),13µM,-,0,-,7.4µM
CCOc1cc(N2CCOCC2)c(OCC)cc1NC(=O)c1cc(S(=O)(=O)N2CCOCC2)ccc1Cl,?,0,0,-,?
CCN(C(=O)COC(=O)CNC(=O)C12CC3CC(CC(C3)C1)C2)C1CCS(=O)(=O)C1 (stereo not drawn),0,-101.9,0,0,0
CC(=O)NCCNc1nc2cc(-c3ccsc3)sc2c(=O)n1C,-,0,-,-,-
CCN1CCN(c2ccc(S(=O)(=O)N3CCCCC3)cc2NC(=O)c2cccc(Cl)c2)CC1,?,0,0,-,8.3µM
Cc1cc(/C=C2/SC(=S)N(c3cccc(Cl)c3)C2=O)c(C)n1-c1cccnc1,-,-93,-,-,-
COc1ccc(-c2nnc3ccc(SCC(=O)Nc4nc5ccc(C)cc5s4)nn23)cc1OC,13.1µM,0,0,0,?
O=C(NCc1ccccc1)c1ccc(C(=O)NCc2ccccc2)cc1,-,0,-,-,-
COc1ccc(Br)cc1CNC(=O)c1ccc2c(c1)nc1n2CCCCC1,-,-60,0,-,-
CCC[N+]1(CC#CC(O)(c2ccccc2)C2CCCCC2)CCCCC1 (stereo not drawn),1.7µM,0,0,0,0
CC(C)OC(=O)c1c(N)n(Cc2ccco2)c2nc3ccccc3nc12,0,0,0,?,0
